# From PubChem BioAssay
# Several values for one entry are separate records, joined by “and”; a condition that tells them apart may be missing. Equal entries are not always repeated. Where a structure was tested more than once in an assay, its records may differ in their call. Activity calls are given as the source filed them.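 How the source made its calls, unless noted: active means normalized viability below 100% at a tested concentration; inactive means the rest.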
# Tests used:
# [1] = modifiers of HSF1 nuclear foci, imaging, Selleck Cancer Library (AID 1347162; in the data active means plate-normalised HSF1 focus index below about 0.46); conditions: human cells, at 10 µM; SSMD: measured here: HSF1 foci SSMD mean; cell count: measured here: cell number; plate-normalised HSF1 focus index: stronger effect = lower value
# [2] = ovarian cancer cell viability with rucaparib, profiling panel, oncology-focused library, rucaparib conditional (AID 1508598); conditions: patient-derived ovarian cancer cells, CellTiter-Glo viability, 144 h, stronger effect = lower value
# [3] = phospholipid biosynthesis inhibitors in animal cells, primary screen, cell-based, LOPAC library, screen 4 (AID 1347384; call rule not given here); conditions: phospholipid biosynthesis inhibition screen, at 10 µM
# [4] = liver-stage malaria parasite growth inhibition, primary screen, cell-based, HepG2, luciferase luminescence, HepG2 viability (AID 624349; in the data active means parasite load remaining mostly below about 12%, no sharp cut-off; inactive means mostly above about 10%;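 further: 100% = mean of DMSO negative control wells on the same plate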); conditions: P. berghei liver stage in HepG2, luciferase luminescence, concentration not given here; parasite load remaining: stronger effect = lower value; viability: measured here: HepG2 viability without parasites
structure (smiles),measurement,setting,value
N#CC[C@@H](C1CCCC1)n1cc(-c2ncnc3[nH]ccc23)cn1,SSMD,[1],2.05
same,cell count,[1],7030
same,plate-normalised HSF1 focus index,[1],1.12 (inactive)
same,viability,"[2]; at 0.000305 µM, OCI-C5x cells, with rucaparib 10 µM, 100% = cells with rucaparib alone",113% (inactive) and 107% (inactive)
same,viability,"[2]; at 0.000305 µM, OCI-C5x cells, without rucaparib",113% (inactive) and 115% (inactive)
same,viability,"[2]; at 0.000305 µM, OCI-P5x cells, with rucaparib 20 µM, 100% = cells with rucaparib alone",90.3% (active) and 57.2% (active)
same,viability,"[2]; at 0.000305 µM, OCI-P5x cells, without rucaparib",67.6% (active) and 15.7% (active)
same,viability,"[2]; at 0.00122 µM, OCI-C5x cells, with rucaparib 10 µM, 100% = cells with rucaparib alone",104% (inactive) and 71.4% (active)
same,viability,"[2]; at 0.00122 µM, OCI-C5x cells, without rucaparib",116% (inactive) and 58.3% (active)
same,viability,"[2]; at 0.00122 µM, OCI-P5x cells, with rucaparib 20 µM, 100% = cells with rucaparib alone",75.9% (active) and 50.4% (active)
same,viability,"[2]; at 0.00122 µM, OCI-P5x cells, without rucaparib",29.2% (active) and 17% (active)
same,viability,"[2]; at 0.00488 µM, OCI-C5x cells, with rucaparib 10 µM, 100% = cells with rucaparib alone",115% (inactive) and 102% (inactive)
same,viability,"[2]; at 0.00488 µM, OCI-C5x cells, without rucaparib",114% (inactive) and 116% (inactive)
same,viability,"[2]; at 0.00488 µM, OCI-P5x cells, with rucaparib 20 µM, 100% = cells with rucaparib alone",107% (inactive) and 105% (inactive)
same,viability,"[2]; at 0.00488 µM, OCI-P5x cells, without rucaparib",106% (inactive) and 105% (inactive)
same,viability,"[2]; at 0.0195 µM, OCI-C5x cells, with rucaparib 10 µM, 100% = cells with rucaparib alone",109% (inactive) and 100% (inactive)
same,viability,"[2]; at 0.0195 µM, OCI-C5x cells, without rucaparib",99.4% (active) and 104% (inactive)
same,viability,"[2]; at 0.0195 µM, OCI-P5x cells, with rucaparib 20 µM, 100% = cells with rucaparib alone",99.9% (active) and 99.8% (active)
same,viability,"[2]; at 0.0195 µM, OCI-P5x cells, without rucaparib",99.4% (active) and 104% (inactive)
same,viability,"[2]; at 0.0781 µM, OCI-C5x cells, with rucaparib 10 µM, 100% = cells with rucaparib alone",112% (inactive) and 100% (inactive)
same,viability,"[2]; at 0.0781 µM, OCI-C5x cells, without rucaparib",113% (inactive) and 109% (inactive)
same,viability,"[2]; at 0.0781 µM, OCI-P5x cells, with rucaparib 20 µM, 100% = cells with rucaparib alone",100% (inactive) and 96.9% (active)
same,viability,"[2]; at 0.0781 µM, OCI-P5x cells, without rucaparib",101% (inactive) and 102% (inactive)
same,viability,"[2]; at 0.313 µM, OCI-C5x cells, with rucaparib 10 µM, 100% = cells with rucaparib alone",105% (inactive) and 98.1% (active)
same,viability,"[2]; at 0.313 µM, OCI-C5x cells, without rucaparib",106% (inactive) and 111% (inactive)
same,viability,"[2]; at 0.313 µM, OCI-P5x cells, with rucaparib 20 µM, 100% = cells with rucaparib alone",100% (inactive) and 90.7% (active)
same,viability,"[2]; at 0.313 µM, OCI-P5x cells, without rucaparib",96.4% (active) and 98.4% (active)
same,viability,"[2]; at 1.25 µM, OCI-C5x cells, with rucaparib 10 µM, 100% = cells with rucaparib alone",117% (inactive) and 101% (inactive)
same,viability,"[2]; at 1.25 µM, OCI-C5x cells, without rucaparib",108% (inactive) and 109% (inactive)
same,viability,"[2]; at 1.25 µM, OCI-P5x cells, with rucaparib 20 µM, 100% = cells with rucaparib alone",97.5% (active) and 88.1% (active)
same,viability,"[2]; at 1.25 µM, OCI-P5x cells, without rucaparib",96% (active) and 91.3% (active)
same,viability,"[2]; at 5 µM, OCI-C5x cells, with rucaparib 10 µM, 100% = cells with rucaparib alone",133% (inactive) and 122% (inactive)
same,viability,"[2]; at 5 µM, OCI-C5x cells, without rucaparib",115% (inactive) and 130% (inactive)
same,viability,"[2]; at 5 µM, OCI-P5x cells, with rucaparib 20 µM, 100% = cells with rucaparib alone",83.7% (active) and 82.4% (active)
same,viability,"[2]; at 5 µM, OCI-P5x cells, without rucaparib",86.9% (active) and 86.2% (active)
C[N+]1(C)CCC(OC(=O)C(c2ccccc2)c2ccccc2)CC1,outcome,[3],inactive
N#C/C(=C1/Nc2ccccc2S1)c1ccnc(NCCc2cccnc2)n1,parasite load remaining,[4],18.8% (inactive)
same,viability,[4],85.6%
same,SSMD,[1],2.72
same,cell count,[1],6770
same,plate-normalised HSF1 focus index,[1],1.16 (inactive)
O=CN(O)CCCP(=O)(O)O,outcome,[3],inactive
CC(=O)O[C@H]1CC2(C)[C@@H](C[C@@H](O)[C@H]3[C@@]4(C)CC[C@@H](O)[C@@H](C)[C@@H]4CC[C@@]32C)/C1=C(/CCC=C(C)C)C(=O)O (stereo partly drawn),outcome,[3],inactive
O=C(/C=C/c1ccc(O)cc1)CC(=O)/C=C/c1ccc(O)cc1,outcome,[3],inactive
COCCNC(=O)COc1ccc(OCCNC[C@H](O)COc2ccccc2)cc1,outcome,[3],inactive
CC(C)CC(NP(=O)(O)O[C@@H]1O[C@@H](C)[C@H](O)[C@@H](O)[C@H]1O)C(=O)NC(Cc1c[nH]c2ccccc12)C(=O)O (stereo partly drawn),outcome,[3],inactive
C=CC1=C(C)c2cc3[nH]c(cc4nc(cc5[nH]c(cc1n2)c(C)c5CCC(=O)O)C(CCC(=O)O)=C4C)c(C)c3C=C,outcome,[3],inactive
O=C(Nc1cc(C(F)(F)F)cc(C(F)(F)F)c1)Nc1c(Br)cc(Br)cc1-c1nn[nH]n1,outcome,[3],inactive
NC(=O)c1cc[n+](CC2=C(C(=O)O)N3C(=O)[C@@H](NC(=O)[C@@H](c4ccccc4)S(=O)(=O)O)[C@H]3SC2)cc1,outcome,[3],inactive
NC(=S)c1ccc[n+]([C@@H]2O[C@@H](COP(=O)(O)OP(=O)(O)OC[C@H]3O[C@@H](n4cnc5c(N)ncnc54)C(OP(=O)(O)O)[C@H]3O)C(O)C2O)c1 (stereo partly drawn),outcome,[3],inactive
O=C1Nc2ccc(-c3cccnc3)cc2/C1=C/c1ccc[nH]1,SSMD,[1],-1.39
same,cell count,[1],7060
same,plate-normalised HSF1 focus index,[1],0.916 (inactive)
